Consider 54 molecules from PubChem BioAssay (Tox21).

Records with an inconclusive call do not appear. A number with no mark means an inactive call. Active and inactive are the calls of the source. Calls come from the whole dose curve; as a rule, active = well fitted cell-killing curve with a large enough effect in the repeat runs; inconclusive = weak or mixed curves, or effect the other way; inactive = flat fitted curve, though single readings scatter.

Assay [1] can be described thus: cAMP Responsive Elements (CRE) small molecule antagonists, cell-based qHTS assay: qHTS cell viability counter screen (AID 2060913). Note: nearly all actives have a fitted effect of over 40% in size. The following applies: CRE-bla HEK293T viability, CellTiter-Glo luminescence, 5 h; series mostly up to 92.4 µM. In a few lines:
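Steps: cells plated and held 18 hrs at 37 C/5% CO2; compounds and NKH477 (0.25 uM final) added; 3 hrs incubation; reporter substrate read; CellTiter-Glo added to measure cytotoxicity by luminescence.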
In general terms: In qHTS, concentration-response curves come from the screen itself.

Assay [2] can be described thus: cAMP Responsive Elements (CRE) small molecule agonists, cell-based qHTS assay: qHTS cell viability counter screen (AID 2060914).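 Note: viability read after 3 h of compound exposure; nearly all actives have a fitted effect of over 50% in size.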 Conditions: CRE-bla HEK293T viability, CellTiter-Glo luminescence, 5 h; series mostly up to 92.4 µM. The method, boiled down:
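Cells are seeded and incubated 18 h, treated with compounds in DMSO for 3 h, read for the bla reporter, then given CellTiter-Glo; luminescence is measured after 30 min at room temperature.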
% is set by controls: 0 for no effect and ±100 for the full control effect; potency is the fitted concentration of half-maximal effect.

As to `COc1ccc(CCN(C)CCCC(C#N)(c2ccc(OC)c(OC)c2)C(C)C)cc1OC` (stereo not drawn), the Potency result in assay [1] and in assay [2] was “inactive” in each case.

Regarding `Nc1ccc2c3c(cccc13)-c1ccccc1-2`, the Potency result in assay [1] and in assay [2] was “inactive” throughout.

Regarding `CCCCCCCCN1CCCC1=O`, the Potency entry in assay [1] and in assay [2] was “inactive” in each case.

As to `CCc1ccc(C(c2ccc(CC)cc2)C(Cl)Cl)cc1`, the Potency result in assay [1] and in assay [2] was “inactive” each time.

`Cn1c(=O)c2c(ncn2C)n(C)c1=O`: the Potency result in assay [1] and in assay [2] was “inactive” throughout.

In the case of `Cc1ccc(C(=O)O)cc1`, the Potency result in assay [1] and in assay [2] was “inactive” in each case.

`CN1CCN(C2=Nc3cc(Cl)ccc3Nc3ccccc32)CC1`: the Potency result in assay [1] and in assay [2] was “inactive” each time.

As to `CC/C=C1/OC(=O)c2ccccc21`, the Potency entry in assay [1] and in assay [2] was “inactive” in each case.

On to `CN(C)Cc1ccccc1O`, for which the Potency entry in assay [1] and in assay [2] was “inactive” in each case.

Take `O=C(NCC1CCCCN1)c1cc(OCC(F)(F)F)ccc1OCC(F)(F)F` (stereo not drawn): the Potency entry in assay [1] and in assay [2] was “inactive” in each case.

Regarding `CC(C)(C)C(=O)CCc1ccc(Cl)cc1`, the Potency entry in assay [1] and in assay [2] was “inactive” throughout.

As to `O=C(O)/C=C\C(=O)O`, the Potency entry in assay [1] and in assay [2] was “inactive” in each case.

For the molecule `O=C(CCCN1CCN(c2ccc(F)cc2)CC1)NC1c2ccccc2CSc2ccccc21` (stereo not drawn), the Potency entry in assay [1] and in assay [2] was “inactive” each time.

`Cc1cc2c(cc1CC(=O)c1sccc1S(=O)(=O)Nc1onc(C)c1Cl)OCO2`: the Potency result in assay [1] and in assay [2] was “inactive” throughout.

Turning to `CCN(CCC#N)c1ccc(N=Nc2ccc([N+](=O)[O-])cc2)cc1`, the Potency entry in assay [1] and in assay [2] was “inactive” in each case.

`O=S(=O)(O)c1cc(O)ccc1O`: the Potency result in assay [1] and in assay [2] was “inactive” throughout.

`COC(=O)C1=C(C)NC(C)=C(C(=O)OCC(C)C)C1c1ccccc1[N+](=O)[O-]` (stereo not drawn): the Potency result in assay [1] and in assay [2] was “inactive” in each case.

Turning to `N#Cc1cscn1`, the Potency result in assay [1] and in assay [2] was “inactive” throughout.

For the molecule `CS(=O)(=O)c1ccc([C@@H](O)[C@@H](CO)NC(=O)C(Cl)Cl)cc1`, the Potency result in assay [1] and in assay [2] was “inactive” each time.

For the molecule `O=C(CCCCCCC(=O)Nc1ccccc1)NO`, the Potency entry in assay [1] and in assay [2] was “inactive” in each case.

As to `C(=C/c1ccccc1)/c1ccccc1`, the Potency entry in assay [1] and in assay [2] was “inactive” throughout.

Turning to `Nc1ncnc2c1ncn2Cc1c(F)cccc1Cl`, the Potency result in assay [1] and in assay [2] was “inactive” in each case.

Turning to `O=C(O)O`, the viability change, negative = cytotoxic in assay [1] was 7.81% [at 8.39 µM]. Besides, the activity change, negative = cytotoxicity in assay [2] is -5.94% [at 8.39 µM].

Regarding `O=C1NCCN1CCN1CCC(c2cn(-c3ccc(F)cc3)c3ccc(Cl)cc23)CC1`, the Potency in assay [1] was 10.6 µM (active). For the same molecule, in assay [2], the Potency result was “inactive”.

For the molecule `CC(C)(C)CC(=O)OCC(=O)[C@@]1(O)CC[C@H]2[C@@H]3CCC4=CC(=O)C=C[C@]4(C)[C@H]3[C@@H](O)C[C@@]21C`, the Potency entry in assay [1] and in assay [2] was “inactive” in each case.

On to `CC1=CCC(=O)O1`, for which the Potency result in assay [1] and in assay [2] was “inactive” each time.

For the molecule `Cc1ccc2oc(=O)ccc2c1`, the Potency result in assay [1] and in assay [2] was “inactive” in each case.

In the case of `CCCC(C)C(=O)O` (stereo not drawn), the Potency result in assay [1] and in assay [2] was “inactive” in each case.

For the molecule `N#Cc1nc(Cl)c(Cl)c(Cl)c1Cl`, the Potency entry in assay [1] and in assay [2] was “inactive” each time.

For `CCCCNC(=O)NS(=O)(=O)c1ccc(C)cc1`, the Potency result in assay [1] and in assay [2] was “inactive” throughout.

Take `CCCCCSCCCCC`: the Potency result in assay [1] and in assay [2] was “inactive” each time.

As for `CCOC(=O)CS`, the Potency result in assay [1] and in assay [2] was “inactive” each time.

On to `COc1ccc2nc(SCc3ncc(C)c(OC)c3C)[nH]c2c1`, for which the Potency result in assay [1] and in assay [2] was “inactive” each time.

For the molecule `N#Cc1ccc(C(=O)O)cc1`, the Potency entry in assay [1] and in assay [2] was “inactive” in each case.

Take `CCOC(=O)O[C@]1(C(=O)OCCl)CC[C@H]2[C@@H]3CCC4=CC(=O)C=C[C@]4(C)[C@H]3[C@@H](O)C[C@@]21C`: the Potency result in assay [1] and in assay [2] was “inactive” throughout.

Take `OCCOc1cccc(OCCO)c1`: the Potency entry in assay [1] and in assay [2] was “inactive” throughout.

For `CCCCCCC(C)Nc1ccc(Nc2ccccc2)cc1` (stereo not drawn), the Potency result in assay [1] and in assay [2] was “inactive” throughout.

As to `C=C[Si](OC)(OC)OC`, the Potency entry in assay [1] and in assay [2] was “inactive” in each case.

Consider `CNCCCCOc1ccccc1Cc1ccccc1`, for which the Potency entry in assay [1] and in assay [2] was “inactive” throughout.

As for `O=C(O)CNC(=O)CNC(=O)CNC(=O)CSC(=O)c1ccccc1`, the Potency entry in assay [1] and in assay [2] was “inactive” throughout.

Regarding `CCCCCCCCC(C)=O`, the Potency result in assay [1] and in assay [2] was “inactive” each time.

On to `CN(C)C(=N)N=C(N)N`, for which the Potency result in assay [1] and in assay [2] was “inactive” in each case.

For `OCCN1CCN(CCO)CC1`, the Potency result in assay [1] and in assay [2] was “inactive” throughout.

Turning to `CCCCCCCCCCCCCCBr`, the Potency result in assay [1] and in assay [2] was “inactive” each time.

Consider `C=CC(=O)OCC(CO)(COCC(COC(=O)C=C)(COC(=O)C=C)COC(=O)C=C)COC(=O)C=C`, for which the Potency in assay [1] is 30.3 µM (active); in assay [2], 42.7 µM (active).

In the case of `O=C(O)/C=C/C(=O)O`, the Potency result in assay [1] and in assay [2] was “inactive” throughout.

For `[Cl][Dy]([Cl])[Cl]`, the Potency entry in assay [1] and in assay [2] was “inactive” each time.

Take `Cc1c(O)cccc1O`: the Potency result in assay [1] and in assay [2] was “inactive” each time.

As to `COC(=O)c1ccc(OC)cc1`, the Potency result in assay [1] and in assay [2] was “inactive” in each case.

For `CCCCCCOC(=O)c1ccccc1`, the Potency result in assay [1] and in assay [2] was “inactive” throughout.

For `Nc1ccccc1[N+](=O)[O-]`, the Potency entry in assay [1] and in assay [2] was “inactive” each time.

Regarding `CCCCC/C=C/C=C/C=O`, the Potency result in assay [1] and in assay [2] was “inactive” each time.

On to `CC(=O)Nc1ccc2c(c1)Cc1cc(NC(C)=O)ccc1-2`, for which the Potency entry in assay [1] and in assay [2] was “inactive” each time.

Regarding `CC(=O)Nc1ccc(S(=O)(=O)Nc2cc(C)on2)cc1`, the Potency result in assay [1] and in assay [2] was “inactive” throughout.
